Inconclusive results are not listed. Where a call stands in place of a potency, no number is given. Active and inactive are the calls of the source. Calls follow the shape of the full dose curve.
Potency is read from the fitted curve at half-maximal effect.

A short description of this test: A High-Content qHTS Against Drug Library for the Identification of Small Molecules that Inhibit DYT1 Early Onset Primary Dystonia-Associated Cell Pathology (AID 1645839). Particulars: HEK293 Flp-In EGFP-delE TorsinA, punctate imaging, 48 h; series mostly up to 46.1 µM. An excerpt: Nicole Calakos M.D., Ph.D.
Duke University School of Medicine, Durham, NC
In DYT1 dystonia due to delGAG in the TOR1A gene, there is a robust and widely replicated finding of TorsinA protein mislocalization caused when the mutant protein is in excess of the wildtype protein (1-7). Stable HEK293 cell lines were created that replicate this phenomenon. Inducible expression of an EGFP-hu delE TorsinA encoding cDNA causes pronounced punctate cellular distribution. […] This phenotypic difference in EGFP-huTorsinA fusion protein distribution serves as an indicator of cell pathology. […] RNAi screen results with the assay were validated in DYT1 patient cell phenotypes, intersected with a known dystonia gene, and led to discovery of new human genetic dystonia associations.
The bioassay described herein is a high-content image screen with two readouts. The "%pathology" readout is the primary qHTS data channel, while the "cellcount" is the counterscreen qHTS channel. Desired active compounds are those that show inhibition in %pathology channel but no activity or minimal toxicity in cellcount readout.
1. Kustedjo, K., Bracey, M.H., and Cravatt, B.F. (2000). […] J. Biol. Chem. 275, 27933 - 27939.
2. Bragg, D.C., Kaufman, C.A., Kock, N., and Breakefield, X.O. (2004). Inhibition of N-linked glycosylation prevents inclusion formation by the dystonia-related mutant form of torsinA. Mol. Cell. Neurosci. 27, 417 - 426.
3. Gonzalez-Alegre, P., and Paulson, H.L. (2004). Aberrant Cellular Behavior of Mutant TorsinA Implicates Nuclear Envelope Dysfunction in DYT1 Dystonia. J. Neurosci. 24, 2593 - 2601.
4. Goodchild, R.E., and Dauer, W.T. (2004). Mislocalization to the nuclear envelope: an effect of the dystonia-causing torsinA mutation. Proc. Natl. Acad. Sci. U. S. A. 101, 847 - 852.
5. Kock, N., Allchorne, A.J., Sena-Esteves, M., Woolf, C.J., and Breakefield, X.O. (2006). RNAi blocks DYT1 mutant torsinA inclusions in neurons. Neurosci. Lett. 395, 201 - 205.
6. Hewett, J.W., Nery, F.C., Niland, B., Ge, P., Tan, P., Hadwiger, P., Tannous, B.A., Sah, D.W.Y., and Breakefield, X.O. (2008). siRNA knock-down of mutant torsinA restores processing through secretory pathway in DYT1 dystonia cells. Hum. Mol. Genet. 17, 1436 - 1445.
7. Calakos, N., Patel, V.D., Gottron, M., Wang, G., Tran-Viet, K.N., Brewington, D., Beyer, J.L., Steffens, D.C., Krishnan, R.R., and Zuchner, S. (2010). Functional evidence implicating a novel TOR1A mutation in idiopathic, late-onset focal dystonia. J. Med. Genet. 47, 646 - 650.
8. Rittiner* JE, Caffall* ZF, Hernandez-Martinez R, Sanderson SM, Pearson JL, Tsukayama KK, Liu AY, Xiao C, Tracy S, Shipman MK, Hickey P, Johnson J, Scott B, Stacy M, Saunders-Pullman R, Bressman S, Simonyan K, Sharma N, Ozelius LJ, Cirulli ET, Calakos N. Functional Genomic Analyses of Mendelian and Sporadic Disease Identify Impaired eIF2alpha Signaling as a Generalizable Mechanism for Dystonia. Neuron. 2016 Dec 21;92(6):1238-1251. doi: 10.1016/j.neuron.2016.11.012. Epub 2016 Dec 8. PMID: 27939583; PMCID: PMC5320521.
High-content, High-throughput Drug Screening Assay
The TorsinA mislocalization assay was modified from the previously published assay to accommodate compound testing in 1536 well format.1 Briefly, Flp-In T-REx 293 cells from Invitrogen in which a single copy of a cDNA is recombined into a specific genomic locus was used to create tetracycline-inducible expression of cDNA encoding either EGFP-hTOR1A (WT) or EGFP-delE hTOR1A (DYT1). WT and DYT1 cells were diluted to a concentration of 2 x 10^5 cells/mL in reduced serum media (DMEM High Glucose containing 1% tetracycline-tested FBS, 2 mM L-Glutamine, and 1% Penicillin/Streptomycin). 4 µl of WT cells and 4 µl of DTY1 cells were added to column 1 and columns 2-48, respectively, of a poly-D-lysine-coated, low base, black, clear bottom 1536 well plate (Corning, Corning, NY) using the BioRAPTR FRD Microfluidic Workstation (Beckman Coulter, Indianapolis, IN). The final cell number was 800 cells/well. […]
Consider `O=C(c1cc(O)c(O)c(O)c1)c1ccc(O)c(O)c1O`, for which the Potency result is “inactive”.

`CCCc1ccc(OCC(=O)N2CCN(C(=O)COc3ccc(CCC)cc3OC)CC2)c(OC)c1`: the Potency was 11.2 µM (active).

With `Cc1cc2nc3ccc(=[N+](C)C)cc-3sc2cc1N`, the Potency was 7.08 µM (active).

For the molecule `Nc1c(NC/C=C\COc2cc(CN3CCCCC3)ccn2)c(=O)c1=O`, the Potency entry was “inactive”.

Regarding `C1N2CN3CN1CN(C2)C3`, the Potency entry is “inactive”.

Consider `NS(=O)(=O)c1cc2c(cc1Cl)CN(C1CCCCC1)C2=O`, for which the Potency result was “inactive”.

For the molecule `CC(=O)OCC[N+](C)(C)C`, the Potency entry was “inactive”.

As to `CC(=O)N[C@@H](CCC(N)=O)C(=O)O`, the Potency result was “inactive”.

Consider `CC(=O)N(CC(O)CO)c1c(I)c(C(=O)NCCO)c(I)c(C(=O)NCC(O)CO)c1I` (stereo not given), for which the Potency result was “inactive”.

As for `O=C(O)Cn1cnnn1`, the Potency entry is “inactive”.

Regarding `NC(=O)COCCN1CCN(C(c2ccccc2)c2ccc(Cl)cc2)CC1` (stereo not given), the Potency entry was “inactive”.

Regarding `CCCCOC(=O)CCCCCCCCC(=O)OCCCC`, the Potency entry is “inactive”.

Regarding `CNC[C@H](O)[C@@H](O)[C@H](O)[C@H](O)CO`, the Potency result was “inactive”.

As to `CCn1ccc(NS(=O)(=O)c2ccc(N)cc2)nc1=O`, the Potency result was “inactive”.

In the case of `CCC(C(=O)OCCN1CCOC(c2ccccc2)C1C)c1ccccc1` (stereo not given), the Potency entry is “inactive”.

With `CNC(=O)c1c(I)c(NC(C)=O)c(I)c(C(=O)O)c1I`, the Potency result is “inactive”.

With `O=C(O)Cc1ccc(OCCNC[C@H](O)c2ccccc2)cc1`, the Potency result is “inactive”.

With `COC(=O)/C=C(/C)N`, the Potency entry was “inactive”.

Regarding `CC1(C)O[C@@H]2C[C@H]3[C@@H]4C[C@H](F)C5=CC(=O)C=C[C@]5(C)[C@@]4(F)[C@@H](O)C[C@]3(C)[C@]2(C(=O)CO)O1`, the Potency entry is “inactive”.

Turning to `Cc1ccc2ccc(Cl)cc2n1`, the Potency entry was “inactive”.

`CN1CCCN=C1/C=C/c1cccs1`: the Potency result is “inactive”.

`CCCC(=O)c1cc(O)c(O)cc1O`: the Potency entry was “inactive”.

On to `CN1Cc2cc(C(=O)N3CCC(C4CCNCC4)CC3)ccc2NC(CC(=O)O)C1=O` (stereo not given), for which the Potency result is “inactive”.

As to `CN1CCC(=C2c3ccccc3CCc3cccnc32)CC1`, the Potency result is “inactive”.

In the case of `O=C(O)/C=C(\CC(=O)O)C(=O)O`, the Potency entry is “inactive”.

`CN=C(N)NC(=O)Nc1c(C)cccc1C`: the Potency entry is “inactive”.

Take `O=C(OCC(COC(=O)c1cccnc1)(COC(=O)c1cccnc1)COC(=O)c1cccnc1)c1cccnc1`: the Potency entry is “inactive”.

For `CC(=O)Nc1ccc(S(=O)(=O)Nc2cc(C)on2)cc1`, the Potency result is “inactive”.

Take `Nc1ncnc2c1ncn2Cc1c(F)cccc1Cl`: the Potency result is “inactive”.

As to `NC(=O)NC1N=C([O][Al])NC1=O` (stereo not given), the Potency result was “inactive”.

In the case of `CCCOc1ccc2c(c1)CC[C@@H]1[C@@H]2CC[C@]2(C)C(OC)CC[C@@H]12` (stereo not given in full), the Potency entry is “inactive”.

In the case of `CCOC(=O)NNc1ccc(N(CC)CC(C)O)nn1` (stereo not given), the Potency result is “inactive”.

On to `Cc1oc(=O)oc1COC(=O)[C@@H]1N2C(=O)[C@@H](NC(=O)[C@H](N)c3ccccc3)[C@H]2SC1(C)C`, for which the Potency result was “inactive”.

Consider `CN(C(=O)C(Cl)Cl)c1ccc(OC(=O)c2ccco2)cc1`, for which the Potency result is “inactive”.

As to `O=c1[nH]sc2cc(Cl)ccc12`, the Potency entry was “inactive”.

For the molecule `CCCCCCCCCCCCCCCCCCN(C)C`, the Potency result is “inactive”.

As to `Cc1cc(C(C)(C)C)c(O)c(C(C)(C)C)c1`, the Potency entry was “inactive”.

On to `C[C@H]1NCc2cc(-c3ccc4c(=O)c(C(=O)O)cn(C5CC5)c4c3OC(F)F)ccc21`, for which the Potency result is “inactive”.

Regarding `CN1C(CSCC(F)(F)F)Nc2cc(Cl)c(S(N)(=O)=O)cc2S1(=O)=O` (stereo not given), the Potency result is “inactive”.

Consider `O=C(O)Cc1ccccc1Oc1ccc(Cl)cc1Cl`, for which the Potency result is “inactive”.

These data come from PubChem BioAssay (NCATS).
